# From PMC8384837, “Expanding the binding specificity for RNA recognition by a PUF domain”
# How the values were obtained:
# Assay in all cases: yeast three-hybrid, YBZ-1, SC-Leu-His + 0.5 mM 3-AT, 4 days
# Settings in all cases: tags: N-Gal4 AD-HA kept; label: inside an RPR1-promoter hybrid RNA with tandem MS2 sites; ssRNA
# [1] = molecular target: PUM1 PUF domain R3-FCS (Homo sapiens, UniProt Q14671 828-1176, C935F;R936C;Q939S)
# Outline: (§1)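 A centromeric plasmid in strain YBZ-1 co-expressed Pumilio-1 PUF domain libraries, randomized at the three base-contacting residues of each repeat, with matching RNA elements; the strain carries a LexA–MS2 coat fusion and a HIS3 reporter. After four days on SC-Leu (input) or SC-Leu-His + 0.5 mM 3-AT (selection), the repeat regions were PCR-amplified and Illumina-sequenced. The interaction score is the log change in variant frequency from input to selection, using log2 and a pseudocount of 1 where absent.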
# [2] = molecular target: PUM1 PUF domain R3-VYD (Homo sapiens, UniProt Q14671 828-1176, C935V;R936Y;Q939D)
# Outline: as §1
# [3] = molecular target: PUM1 PUF domain R3-GFL (Homo sapiens, UniProt Q14671 828-1176, C935G;R936F;Q939L)
# Outline: as §1
# [4] = molecular target: PUM1 PUF domain R4-WGT (Homo sapiens, UniProt Q14671 828-1176, N971W;H972G;Q975T)
# Outline: as §1
# [5] = molecular target: PUM1 PUF domain R5-PRD (Homo sapiens, UniProt Q14671 828-1176, C1007P;Q1011D)
# Outline: as §1
# [6] = molecular target: PUM1 PUF domain R5-AFY (Homo sapiens, UniProt Q14671 828-1176, C1007A;R1008F;Q1011Y)
# Outline: as §1
# [7] = molecular target: PUM1 PUF domain R4-NRV (Homo sapiens, UniProt Q14671 828-1176, H972R;Q975V)
# Outline: as §1
# [8] = molecular target: PUM1 PUF domain R5-RND (Homo sapiens, UniProt Q14671 828-1176, C1007R;R1008N;Q1011D)
# Outline: as §1
# [9] = molecular target: PUM1 PUF domain R3-SRL (Homo sapiens, UniProt Q14671 828-1176, C935S;Q939L)
# Outline: as §1
# [10] = molecular target: PUM1 PUF domain R4-WGR (Homo sapiens, UniProt Q14671 828-1176, N971W;H972G;Q975R)
# Outline: as §1
# [11] = molecular target: T1, PUM1 PUF domain R6-VYL (Homo sapiens, UniProt Q14671 828-1176, N1043V;Q1047L)
# T1 sequence: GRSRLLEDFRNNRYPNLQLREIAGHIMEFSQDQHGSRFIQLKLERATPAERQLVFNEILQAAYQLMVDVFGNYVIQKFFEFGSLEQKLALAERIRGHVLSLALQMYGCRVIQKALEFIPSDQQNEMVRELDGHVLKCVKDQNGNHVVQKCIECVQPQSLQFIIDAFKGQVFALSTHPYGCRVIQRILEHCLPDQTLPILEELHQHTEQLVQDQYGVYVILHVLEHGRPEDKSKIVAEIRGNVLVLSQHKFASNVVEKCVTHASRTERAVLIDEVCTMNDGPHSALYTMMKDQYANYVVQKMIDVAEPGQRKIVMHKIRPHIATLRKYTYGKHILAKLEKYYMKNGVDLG
# Outline: as §1
# [12] = molecular target: PUM1 PUF domain R3-CFD (Homo sapiens, UniProt Q14671 828-1176, R936F;Q939D)
# Outline: as §1
# [13] = molecular target: PUM1 PUF domain R1-QVR (Homo sapiens, UniProt Q14671 828-1176, S863Q;R864V;Q867R)
# Outline: as §1
# [14] = molecular target: PUM1 PUF domain R2-AWY (Homo sapiens, UniProt Q14671 828-1176, N899A;Y900W;Q903Y)
# Outline: as §1
# [15] = molecular target: PUM1 PUF domain R1-NKR (Homo sapiens, UniProt Q14671 828-1176, S863N;R864K;Q867R)
# Outline: as §1
sequence,measurement,setting,value
GGCUAGAACUAGUGGAUCCCCCGGCGCCCGGCGGCUCGAGCCCGGGUAAGUGUAAGUAGUCUGCAUGCCGCCGGGCGCCAUGCCUGCAGGUCGACUCUAGAAAACAUG,binding signal,[1],5.25 log2 enrichment (interaction score)
GGCUAGAACUAGUGGAUCCCCCGGCGCCCGGCGGCUCGAGCCCGGGUAAGUGUAAAUAGUCUGCAUGCCGCCGGGCGCCAUGCCUGCAGGUCGACUCUAGAAAACAUG,binding signal,[2],6.46 log2 enrichment (interaction score)
same,binding signal,[3],4.38 log2 enrichment (interaction score)
same,binding signal,[4],3.43 log2 enrichment (interaction score)
same,binding signal,[5],3.41 log2 enrichment (interaction score)
same,binding signal,[6],2.38 log2 enrichment (interaction score)
same,binding signal,[7],1.46 log2 enrichment (interaction score)
same,binding signal,[8],0.31 log2 enrichment (interaction score)
same,binding signal,[9],3.65 log2 enrichment (interaction score)
same,binding signal,[10],0.32 log2 enrichment (interaction score)
same,binding signal,[11],0.58 log2 enrichment (interaction score)
same,binding signal,[12],3.85 log2 enrichment (interaction score)
GGCUAGAACUAGUGGAUCCCCCGGCGCCCGGCGGCUCGAGCCCGGGUAAGUGUAUAUAGUCUGCAUGCCGCCGGGCGCCAUGCCUGCAGGUCGACUCUAGAAAACAUG,binding signal,[4],4.02 log2 enrichment (interaction score)
same,binding signal,[7],2.52 log2 enrichment (interaction score)
same,binding signal,[10],3.49 log2 enrichment (interaction score)
GGCUAGAACUAGUGGAUCCCCCGGCGCCCGGCGGCUCGAGCCCGGGUAAGUGUAAAUUGUCUGCAUGCCGCCGGGCGCCAUGCCUGCAGGUCGACUCUAGAAAACAUG,binding signal,[13],1.47 log2 enrichment (interaction score)
GGCUAGAACUAGUGGAUCCCCCGGCGCCCGGCGGCUCGAGCCCGGGUAAGUGUAAAAAGUCUGCAUGCCGCCGGGCGCCAUGCCUGCAGGUCGACUCUAGAAAACAUG,binding signal,[14],3.08 log2 enrichment (interaction score)
GGCUAGAACUAGUGGAUCCCCCGGCGCCCGGCGGCUCGAGCCCGGGUAAGUGUACAUAGUCUGCAUGCCGCCGGGCGCCAUGCCUGCAGGUCGACUCUAGAAAACAUG,binding signal,[4],2.69 log2 enrichment (interaction score)
same,binding signal,[7],1.97 log2 enrichment (interaction score)
same,binding signal,[10],3.78 log2 enrichment (interaction score)
GGCUAGAACUAGUGGAUCCCCCGGCGCCCGGCGGCUCGAGCCCGGGUAAGUGUAAAUGGUCUGCAUGCCGCCGGGCGCCAUGCCUGCAGGUCGACUCUAGAAAACAUG,binding signal,[15],1.8 log2 enrichment (interaction score)
